# Jurkat NFkB inh = inhibitors of induced NF-kB luciferase reporter, primary screen, TCR NF-kB activation inhibitor project, cell-based, luminescence, uHTS. Jurkat, PMA/ionomycin-induced NF-kB luciferase reporter. inhibition, % at 4 µM. 330,000 tested, 0.53% active. AID 435003, 2010; in the data active = inhibition above about 50%
# 697 NFkB inh = inhibitors of PMA/ionomycin-induced NF-kB reporter, 697 cells, primary screen, B-cell NF-kB inhibitor project, cell-based, luminescence, uHTS; 697 B-cell NF-kB luciferase reporter, 16 h; inhibition, % at 4 µM; 330,000 tested, 0.33% active; AID 435022, 2010; in the data active = inhibition above about 35%
# Beta cell apopt = inhibitors of cytokine-induced beta cell apoptosis, primary screen, luminescence | protection from apoptosis, % (test concentration not listed) | AID 435005, 2010 | INS-1E cytokine-induced death, ATP luminescence, 48 h; percent of positive-control rescue, neutral wells zero | 300,000 tested, 0.8% active;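 active = Every replicate reaches about 75%, or at least half do and their mean reaches it too, limit read from the data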;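 also: 0% = cytokine-treated negative control wells and 100% = positive control rescue; higher means more ATP so stronger rescue from cytokine killing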
# Calb FLC = C. albicans growth inhibition with fluconazole, primary screen, CaCi-2 strain, Alamar Blue fluorescence | C. albicans CaCi-2 (fluconazole-resistant clinical isolate) + fluconazole, 48 h | growth inhibition, % (concentration not given with the values) | 300,000 tested, 0.57% active | AID 1979, 2009;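 active = growth inhibition above about 58% in most replicates, limit read from the data, passing the limit was not always enough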;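 also: all wells also contain fluconazole at 8 µg/ml as a sub-toxic cotreatment; 0% = median of DMSO wells and 100% = median of geldanamycin control wells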
# Shn3 inh set2 = reduction of Shn3 3'UTR firefly luciferase signal, primary screen, Schnurri-3 inhibitor project, cell-based, Clone20 osteoblasts, set 2; 360,000 tested, 0.52% active; inhibition, % at 12.5 µM; AID 588674, 2011; Clone20 osteoblast Shn3 3'UTR firefly luciferase, 24 h;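 active = mean inhibition of at least 75% with every replicate also reaching 75%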;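 also: 0% = median of neutral control wells and 100% = pilot-screen positive control compound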
# Jurkat NFkB conf = PMA/ionomycin-induced NF-kB reporter inhibitors, Jurkat retest, confirmation, T-cell NF-kB inhibitor project, cell-based, luminescence, single concentration; 2,700 tested, 27% active; inhibition, % at 4 µM; shares compounds with Jurkat NFkB inh; Jurkat NF-kB luciferase, 16 h;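 active = inhibition reaching about 45% at 4 µM in either replicate, limit read from the data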;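 also: plate controls were PMA/ionomycin stimulated DMSO wells for no effect and unstimulated DMSO wells for full effect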
# * marks the source's active call; other numbers are inactive results; nt = no result given. Rows were chosen to be rich in hits. Some 2% of all compounds tested hit in one or more screens of this group.
SMILES,Jurkat NFkB inh,697 NFkB inh,Beta cell apopt,Calb FLC,Shn3 inh set2,Jurkat NFkB conf
BrC(=C\c1ccccc1)/C=N/Nc1ccc2nncn2n1,10,-13,0,-4,-36,nt
CC1=Nc2cc(C(=O)NCCCOC(C)C)ccc2Sc2ccc(C)cc21,64*,1,6,-5,8,32
COc1ccc(-n2nc(C(=O)NCC(=O)Nc3cc(OC)c(OC)c(OC)c3)c3ccccc3c2=O)cc1,10,22,7,5,13,nt
Cc1ccc(N2C(=O)/C(=C/c3cccnc3)SC2=S)cc1,-28,-34,-1,-1,15,nt
O=C(c1cc(-c2cccc(O)c2)on1)N1CCCCC1,-160,-184,-3,1,-45,-88
COC(=O)Nc1ccc(S(=O)(=O)N2c3ccccc3CCC2C)cc1 (stereo unspecified),53*,-85,10,23,1,38
CCNC(=O)c1ccccc1NC(=O)C1CC(=O)N(C(C)C)C1 (stereo unspecified),-10,-6,-7,-5,-13,nt
Cc1ccc2ccccc2c1C(O)c1ncc(-c2ccc(F)cc2)[nH]1 (stereo unspecified),nt,nt,nt,nt,0,nt
Cc1cc(C)c(S(=O)(=O)Nc2ccc3c4c(cccc24)CC3)c(C)c1,58*,-68,14,9,30,45
CCCCOC(=O)Nc1ccc(N2CCCCC2)cc1,-182,-163,2,-12,-54,-95
Cc1cc(-c2ccc3c(c2)COc2c4ccccc4nn2-3)on1,-179,-178,6,-15,2,-72
Cc1ccc(COC(=O)c2cc([N+](=O)[O-])ccc2N2CCOCC2)cc1,63*,-6,22,-2,8,52*
CN(Cc1ccco1)Cc1ccc(O)c2ncccc12,5,-5,1,nt,-2,nt
O=C(Nc1ccc(N2CCCC2)c(Cl)c1)c1ccco1,-165,-198,nt,-11,-14,-25
CCCC(=O)NC1CCc2cc(OC)c(OC)c(OC)c2-c2ccc(OC)c(=O)cc21 (stereo unspecified),nt,nt,nt,nt,6,nt
CCNC(=O)C1(C)CCN(C(=O)c2c(F)cccc2F)C1 (stereo unspecified),nt,nt,nt,nt,-10,nt
O=C(NC(=S)Nc1cccc(Cl)c1N1CCCCC1)c1ccc2c(c1)OCCO2,50*,-29,16,12,22,2
COc1ccc2[nH]c3c(c2c1)CCNC3=O,-7,-10,-9,-2,12,nt
O=C(O)COc1ccccc1C(Nc1ccccn1)c1cc(Cl)c2cccnc2c1O (stereo unspecified),2,2,-8,-2,-7,nt
Cc1ccc(S(=O)(=O)N[C@H](C(=O)N2CCC(C(=O)N[C@@H](CCC(N)=O)C(=O)O)CC2)C(C)C)cc1,16,15,-1,-1,-17,nt
Cc1ccc2c(c1)[C@@H]1[C@H](CO2)[C@H](c2ccccc2)[C@]2(C)C(=O)N[C@H](C)C(=O)N12,-7,4,-2,nt,-2,nt
Cc1ccc(CCS(=O)(=O)c2ccc(C(C)(C)C)cc2)cn1,-1,-26,8,-13,34,nt
Cc1ccc(/C=N\NC(=O)COc2ccc(C)cc2[N+](=O)[O-])cc1,0,13,-10,-6,-9,nt
COc1ccc(COC(=O)c2cccc(S(=O)(=O)N3CCN(C(C)=O)CC3)c2)cc1,10,-9,-5,-4,-18,nt
COc1ccc(S(=O)(=O)N2N=C(C)Oc3ccccc3C2=O)cc1,53*,-28,3,3,11,44
CC(C)OCCCN1CC(=O)N2C(c3ccccc3)c3[nH]c4ccccc4c3C[C@H]2C1=O (stereo partly specified),-19,-4,-1,29,13,nt
Cc1ccc(OCC(=O)NCc2ccc3c(c2)OCO3)c([N+](=O)[O-])n1,8,7,0,-5,-4,nt
Cc1ccc(NS(=O)(=O)c2ccc(C(=O)NC3CCN(Cc4ccccc4)CC3)cc2)cc1,57*,15,37,nt,85*,59*
CC(=O)Oc1ccc(-c2csc(Nc3cccc(C)n3)n2)cc1,-151,-135,nt,-2,-107,-80

# High-throughput results from PubChem.
